We go through 27 compounds from PubChem BioAssay (Tox21).

A short description of assay [1]: qHTS assay to identify small molecule antagonists of the thyroid receptor (TR) signaling pathway - cell viability counter screen (AID 743064). Also: nearly all actives have a fitted effect of over 50% in size. A digest of the protocol: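 GH3.TRE-Luc rat pituitary cells carrying a TRE-luciferase reporter were treated with compound plus 1 nM T3 (final) for 23.5 h at 37 °C. Viability was then read in the same wells by CellTiter-Fluor fluorescence after a further 30 min.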
(In general: qHTS replaces the single test concentration by a dilution series.)

The nature of assay [2]: qHTS assay to identify small molecule antagonists of the thyroid receptor (TR) signaling pathway (AID 743065). Also: series mostly up to about 70 µM; nearly all actives have a fitted effect of over 55% in size. An outline of the steps: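 Antagonism measured as loss of luciferase signal in GH3 cells stably carrying a TRE-luciferase reporter, co-treated with compound and T3 (1 nM final) for 23.5 h at 37 C. Viability was read in the same well by CellTiter-Fluor.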
The subject of assay [3] is thyroid hormone receptor (rat, GH3 cells). Briefly: qHTS assay to identify small molecule agonists of the thyroid receptor (TR) signaling pathway (AID 743066; calls by dose curve).
For assay [4], the target named is Estrogen receptor (Homo sapiens) (UniProt P03372). Briefly: qHTS assay to identify small molecule antagonists of the estrogen receptor alpha (ER-alpha) signaling pathway (AID 743069; active = well fitted curve in the direction sought with a large enough effect in the signal ratio in the repeat runs, not every such curve was filed as active; the % refers to the signal ratio). An outline of the steps: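 Antagonist mode: compounds in DMSO were co-added with 17beta-estradiol to ER-alpha-bla HEK293 cells (2% charcoal-stripped serum) and left 18 h at 37C. Reporter inhibition was measured as FRET fluorescence after 2 h LiveBLAzer substrate at room temperature.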
Chain of Estrogen receptor (Homo sapiens) (P03372 whole entry, looked up): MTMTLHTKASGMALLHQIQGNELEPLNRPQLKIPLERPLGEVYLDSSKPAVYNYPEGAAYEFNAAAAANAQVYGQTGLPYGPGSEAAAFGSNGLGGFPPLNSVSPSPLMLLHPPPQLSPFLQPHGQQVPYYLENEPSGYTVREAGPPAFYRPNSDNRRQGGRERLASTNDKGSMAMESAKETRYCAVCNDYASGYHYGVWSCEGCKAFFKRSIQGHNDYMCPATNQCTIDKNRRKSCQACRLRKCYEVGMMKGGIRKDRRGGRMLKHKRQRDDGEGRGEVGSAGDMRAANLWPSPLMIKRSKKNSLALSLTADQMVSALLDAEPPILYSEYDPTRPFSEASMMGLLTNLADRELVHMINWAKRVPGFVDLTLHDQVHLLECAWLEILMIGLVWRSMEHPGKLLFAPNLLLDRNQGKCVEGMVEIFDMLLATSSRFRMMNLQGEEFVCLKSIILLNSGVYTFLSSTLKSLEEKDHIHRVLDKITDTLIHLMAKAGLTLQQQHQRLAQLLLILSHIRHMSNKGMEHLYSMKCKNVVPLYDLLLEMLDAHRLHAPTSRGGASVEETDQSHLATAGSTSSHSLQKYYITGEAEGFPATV

Assay [5] can be described thus: qHTS assay to identify small molecule antagonists of the estrogen receptor alpha (ER-alpha) signaling pathway - cell viability counter screen (AID 743074; calls by dose curve;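 also: HEK293 cells carrying ER-alpha-UAS-bla reporter stimulated with 17beta-estradiol; nearly all actives have a fitted effect of over 45% in size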).
For assay [6], the target named is Estrogen receptor (Homo sapiens) (UniProt P03372). Briefly: qHTS assay to identify small molecule agonists of the estrogen receptor alpha (ER-alpha) signaling pathway (AID 743075; calls by dose curve;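 also: HEK293 GripTite cells with ER-alpha and UAS-driven beta-lactamase reporter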).
Assay [7] is described as follows: qHTS assay to identify small molecule antagonists of the estrogen receptor alpha (ER-alpha) signaling pathway using the BG1 cell line (AID 743080; calls by dose curve;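 also: BG1 cells stimulated with 17beta-estradiol alongside compound; series mostly up to about 70 µM; nearly all actives have a fitted effect of over 25% in size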). A digest of the protocol:
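BG1Luc4E2, endogenous ER-alpha, 4xERE-luc; 5 d charcoal-stripped FBS, phenol red free; 24 h plating; cpd + 17beta-estradiol 21.5 h, 37 C/5% CO2; CellTiter-Fluor viability 30 min, then ONE-Glo luciferase 30 min RT.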

The nature of assay [8]: qHTS assay to identify small molecule antagonists of the estrogen receptor alpha (ER-alpha) signaling pathway using the BG1 cell line - cell viability counter screen (AID 743081).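 Also: compound given together with 17beta-estradiol as the ER stimulus; series mostly up to about 70 µM; nearly all actives have a fitted effect of over 45% in size.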
The target in a further assay is Aromatase (Homo sapiens) (UniProt P11511). Briefly: qHTS assay to identify aromatase inhibitors (AID 743083). Also: series mostly up to about 70 µM; nearly all actives have a fitted effect of over 55% in size.
Chain of Aromatase (Homo sapiens) (P11511 whole entry, looked up): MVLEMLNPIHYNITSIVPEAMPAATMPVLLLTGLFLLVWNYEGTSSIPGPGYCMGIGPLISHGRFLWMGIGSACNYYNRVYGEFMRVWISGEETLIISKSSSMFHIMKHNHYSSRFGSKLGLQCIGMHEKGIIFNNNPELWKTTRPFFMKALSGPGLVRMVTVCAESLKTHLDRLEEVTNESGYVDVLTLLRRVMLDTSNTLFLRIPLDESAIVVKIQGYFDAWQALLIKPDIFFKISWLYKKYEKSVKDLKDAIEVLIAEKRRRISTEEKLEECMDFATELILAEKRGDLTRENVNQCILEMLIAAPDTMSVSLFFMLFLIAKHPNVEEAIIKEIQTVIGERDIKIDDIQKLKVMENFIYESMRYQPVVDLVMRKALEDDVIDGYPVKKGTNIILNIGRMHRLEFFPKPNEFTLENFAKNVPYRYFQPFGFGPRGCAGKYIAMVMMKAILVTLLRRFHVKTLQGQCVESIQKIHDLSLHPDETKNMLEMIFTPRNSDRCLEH
Assay [9] has as its target Estrogen receptor (Homo sapiens) (UniProt P03372). Briefly: qHTS assay to identify small molecule agonists of the estrogen receptor alpha (ER-alpha) signaling pathway using the BG1 cell line (AID 743079). Also: nearly all actives have a fitted effect of over 20% in size. Also: potency is read from the fitted curve at half-maximal effect.

The structures appear in SMILES notation. Inconclusive results are not listed. Values without a mark were called inactive. Calls of active or inactive are those of the source. Unless noted, calls follow the shape of the dose curve; as a rule, active = well fitted curve in the direction sought with a large enough effect in the repeat runs; inconclusive = weak or mixed curves; inactive = no such curve, though single readings can be large; an effect the other way counts as inactive or inconclusive.

In the case of `Cc1cccc(C)c1NC(=O)c1ccccc1C(=O)O`, the Potency entry (in [1]; in [2]; in assay [7]; in the assay with Aromatase (Homo sapiens)) was “inactive” in each case. Besides, the compound was classed as inactive in [3], in [4], in assay [5], in assay [6] and in assay [8].
Take `CCOC(=O)CC(=O)c1ccccc1`: the Potency entry (in assay [1]; in assay [2]; in [7]; with Aromatase (Homo sapiens)) was “inactive” each time. The result in assay [3], in [4], in [5], in [6] and in [8] was inactive.
With `COc1ccc(S(=O)(=O)N2c3ccc(Cl)cc3[C@@](O)(c3ccccc3Cl)[C@H]2C(=O)N2CCC[C@@H]2C(N)=O)cc1OC`, the Potency result (in [1]; in assay [2]; in assay [9]; in [7]; with Aromatase (Homo sapiens)) was “inactive” each time. Moreover, the result in [3], in assay [4], in assay [5], in assay [6] and in [8] was inactive.
For `COC(=O)CCCCCCCC(=O)OC`, the Potency result (in assay [1]; in assay [2]; in assay [9]; with Aromatase (Homo sapiens)) was “inactive” in each case. The compound was called inactive in [3], in assay [4], in assay [5], in assay [6] and in assay [8].
With `CC(C)CCCC(C)(C)O`, the Potency result (in assay [1]; in assay [2]; in assay [9]; in the assay with Aromatase (Homo sapiens)) was “inactive” throughout. The result in assay [3], in [4], in assay [5], in assay [6] and in [8] was inactive.
With `CC(CO)c1ccccc1` (stereo unspecified), the Potency entry (in assay [1]; in assay [2]; with Aromatase (Homo sapiens)) was “inactive” throughout. For the same compound, the outcome in assay [3], in assay [4], in assay [5], in assay [6] and in [8] was inactive.
Regarding `CC(C)(C)c1n[nH]c(=S)n(N)c1=O`, the Potency entry (in [1]; in assay [2]; in assay [9]; with Aromatase (Homo sapiens)) was “inactive” throughout. Further, the compound was called inactive in assay [3], in [4], in [5], in assay [6] and in assay [8].
`Cc1cc(C(C)(C)C)c(O)c(C)c1CC1=NCCN1`: the Potency result (in assay [1]; in [2]; in assay [9]; in the assay with Aromatase (Homo sapiens)) was “inactive” each time. The outcome in assay [3], in assay [4], in assay [5], in [6] and in assay [8] was inactive.
Consider `O=C(O)Cc1ccc(Cl)cc1Cl`, for which the Potency result (in assay [1]; in assay [2]; in assay [9]; with Aromatase (Homo sapiens)) was “inactive” in each case. Besides, the compound was classed as inactive in assay [3], in assay [4], in assay [5], in assay [6] and in assay [8].
On to `O=S(=O)(O)c1cc(O)c2ccc(Nc3ccccc3)cc2c1`, for which the Potency entry (in assay [1]; in assay [2]; in assay [7]; in the assay with Aromatase (Homo sapiens)) was “inactive” each time. Besides, the call in assay [3], in [4], in [5], in [6] and in assay [8] was inactive.
With `O=C(OCc1ccccc1)C(=O)OCc1ccccc1`, the Potency entry (in assay [1]; in assay [2]; in assay [9]; in the assay with Aromatase (Homo sapiens)) was “inactive” in each case. Besides, the call in [3], in assay [4], in [5], in assay [6] and in assay [8] was inactive.
On to `CC(C)c1ccc2cc(C(C)C)ccc2c1`, for which the Potency entry (in [1]; in assay [2]; in assay [9]; with Aromatase (Homo sapiens)) was “inactive” throughout. The result in assay [3], in assay [4], in assay [5], in [6] and in assay [8] was inactive.
Turning to `CC(=O)/C=C/C1C(C)=CCC(C)C1(C)C` (stereo unspecified), the Potency result (in assay [1]; in assay [2]; in assay [9]; in [7]; in the assay with Aromatase (Homo sapiens)) was “inactive” throughout. For the same compound, the outcome in assay [3], in assay [4], in [5], in [6] and in [8] was inactive.
In the case of `CCC(CC)CO`, the Potency result (in [1]; in [2]; in [9]; in the assay with Aromatase (Homo sapiens)) was “inactive” throughout. In addition, the compound was classed as inactive in assay [3], in assay [4], in assay [5], in [6] and in [8].
As for `COc1ccc(-c2cc(=O)c3c(O)cc(O[C@@H]4O[C@H](CO[C@@H]5O[C@@H](C)[C@H](O)[C@@H](O)[C@H]5O)[C@@H](O)[C@H](O)[C@H]4O)cc3o2)cc1O`, the Potency result (in assay [1]; in [2]; in assay [9]; in the assay with Aromatase (Homo sapiens)) was “inactive” in each case. In addition, the compound was classed as inactive in assay [3], in assay [4], in assay [5], in [6] and in assay [8].
Consider `CC(=C(CCOC(=O)C(C)C)SSC(CCOC(=O)C(C)C)=C(C)N(C=O)Cc1cnc(C)nc1N)N(C=O)Cc1cnc(C)nc1N`, for which the Potency result (in assay [1]; in assay [2]; in [7]; in the assay with Aromatase (Homo sapiens)) was “inactive” throughout. The outcome in assay [3], in assay [4], in [5], in assay [6] and in assay [8] was inactive.
For the compound `Nc1ccc2cc(S(=O)(=O)O)cc(O)c2c1`, the Potency result (in assay [1]; in assay [2]; in [9]; in the assay with Aromatase (Homo sapiens)) was “inactive” in each case. The compound was classed as inactive in [3], in assay [4], in assay [5], in [6] and in assay [8].
Turning to `Nc1ncnc(Nc2ccccc2)n1`, the Potency entry (in assay [1]; in assay [2]; with Aromatase (Homo sapiens)) was “inactive” each time. The result in assay [3], in assay [4], in assay [5], in [6] and in assay [8] was inactive.
As for `CCOC(=O)c1ccc(OC(=O)CCCCCN=C(N)N)cc1`, the Potency result (in assay [1]; in assay [2]; in the assay with Aromatase (Homo sapiens)) was “inactive” each time. In addition, the compound was classed as inactive in [3], in assay [4], in assay [5], in assay [6] and in [8]. For the same compound, the Potency in assay [9] was 14.3 µM (active).
On to `O=C(O)c1cc(Cl)cc([N+](=O)[O-])c1Cl`, for which the Potency entry (in [1]; in assay [2]; in assay [9]; in the assay with Aromatase (Homo sapiens)) was “inactive” throughout. In addition, the result in assay [3], in assay [4], in assay [5], in assay [6] and in [8] was inactive.
Turning to `CC(CC=O)CCCC(C)(C)O` (stereo unspecified), the Potency entry (in assay [1]; in assay [2]; in [9]; in the assay with Aromatase (Homo sapiens)) was “inactive” each time. In addition, the call in assay [3], in [4], in [5], in assay [6] and in assay [8] was inactive.
With `CC(=O)Nc1cccc(C)c1`, the Potency result (in assay [1]; in [2]; in assay [9]; in assay [7]; with Aromatase (Homo sapiens)) was “inactive” each time. Further, the result in assay [3], in assay [4], in assay [5] and in [6] was inactive.
As for `COC(=O)CCc1ccc(OCC(O)CNC(C)C)cc1` (stereo unspecified), the Potency entry (in [1]; in [2]; with Aromatase (Homo sapiens)) was “inactive” in each case. Further, the outcome in assay [3], in [5] and in assay [8] was inactive.
Take `CCC(C)(CCC(C)C)C(=O)O` (stereo unspecified): the Potency result in [1] and in [2] was “inactive” throughout. Moreover, the result in assay [3], in assay [5] and in assay [8] was inactive.
As for `CC/C=C\CC1=C(C)CCC1=O`, the Potency entry (in assay [1]; in [2]; with Aromatase (Homo sapiens)) was “inactive” in each case. Further, the compound was called inactive in assay [3], in assay [5] and in assay [8].
As for `OCCC(F)(F)C(F)(F)C(F)(F)C(F)(F)C(F)(F)C(F)(F)C(F)(F)C(F)(F)F`, the Potency entry (in assay [1]; in assay [2]; in [9]; in assay [7]; in the assay with Aromatase (Homo sapiens)) was “inactive” each time. The result in [3], in [5], in [6] and in [8] was inactive.
On to `O=C(/N=N/C(=O)OCc1ccccc1)OCc1ccccc1`, for which the Potency entry (in assay [1]; in [2]; with Aromatase (Homo sapiens)) was “inactive” each time. The outcome in assay [3], in assay [4], in assay [6] and in [8] was inactive.
